Test results published in PubChem BioAssay (EPA / NIEHS).
Results filed as inconclusive are left out. Calls of active or inactive are those of the source. How the source made its calls, unless noted: active means hit-call score of the fitted dose curve at least 0.9, where 1 is the maximum; inactive means score below 0.9.

Experiments:
[1] = read-out: Monokine induced gamma interferon (MIG), CXCL9 (gene 4283); assay: BSK_3C_MIG: BioMAP Diversity Plus: 3C Assay for Monokine induced gamma interferon (MIG) Biomarker Activity (AID 2283021); settings: primary human endothelial cells (HUVEC); actives raise or lower the signal;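 on AC50: MIG protein level measured by immunoassay in the treated endothelial cultures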
Outline: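 Read-out is ELISA detection of MIG on human umbilical vein endothelial cells, taken 24 h after dosing. Gain or loss of signal was scored relative to DMSO controls using bidirectional curve fitting.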

[2] = target: human Vitamin D Receptor (VDR), VDR (gene 7421) (UniProt P11473); assay: ATG_VDR_TRANS: Attagene TRANS-FACTORIAL HepG2 Assay for human Vitamin D Receptor (VDR) (AID 2283022; active means hit-call score of the fitted dose curve at least 0.9, where 1 is the maximum)
Sequence of human Vitamin D Receptor (VDR), VDR (gene 7421) (P11473 whole entry, looked up, the tested form may be a part): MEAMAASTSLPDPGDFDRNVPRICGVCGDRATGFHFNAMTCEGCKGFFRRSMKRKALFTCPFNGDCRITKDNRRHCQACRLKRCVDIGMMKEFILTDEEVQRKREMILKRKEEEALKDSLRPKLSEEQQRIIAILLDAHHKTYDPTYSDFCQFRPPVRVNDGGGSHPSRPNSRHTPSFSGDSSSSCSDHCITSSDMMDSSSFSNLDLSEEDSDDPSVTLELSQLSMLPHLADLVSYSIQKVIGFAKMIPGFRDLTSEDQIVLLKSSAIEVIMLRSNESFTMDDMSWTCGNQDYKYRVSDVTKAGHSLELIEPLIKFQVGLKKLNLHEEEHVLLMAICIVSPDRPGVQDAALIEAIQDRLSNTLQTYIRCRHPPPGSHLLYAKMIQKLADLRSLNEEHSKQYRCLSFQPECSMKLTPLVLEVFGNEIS
Outline: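 HepG2 cells were transiently transfected with multiple GAL4-UAS reporter units, so signal reflects exogenous chimeric receptor-Gal4 activity. After 24 h compound exposure, reporter mRNA was measured by RT-PCR, fluorescent labelling and capillary electrophoresis, fitted for gain of signal versus DMSO.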

[3] = BSK_3C_SRB: Viability Assessment in the BioMAP Diversity Plus: 3C Assay (AID 2283023); settings: primary human endothelial cells (HUVEC);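 further: fitted both ways against DMSO so a hit may be signal rise or drop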
Outline: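 Primary human umbilical vein endothelial cells in the 3C system were read 24 h after compound dosing. Total protein was stained with 0.1% sulforhodamine B after 10% TCA fixation and read at 560 nm, with bidirectional fitting against DMSO as baseline.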

[4] = read-out: Matrix Metallopeptidase 1 (MMP1), MMP1 (gene 4312); assay: BSK_BE3C_MMP1: BioMAP Diversity Plus: BE3C Assay for Matrix Metallopeptidase 1 (MMP1) Biomarker Activity (AID 2283024); settings: primary human bronchial epithelial cells; actives raise or lower the signal
Outline: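 Human bronchial epithelial cells (BE3C system) exposed to compound for 24 h; MMP1 then quantified by ELISA. Activity was fitted in both directions relative to DMSO.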

[5] = BSK_3C_Vis: BioMAP Diversity Plus: 3C Assay for Morphology Visualization (AID 2283025); settings: primary human endothelial cells (HUVEC);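 further: fitted both ways so gain or loss versus DMSO counts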;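 on AC50: light microscopy image of cell morphology used as background control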
Outline: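 Chemicals were added to primary human umbilical vein endothelium, cells were incubated 24 h, and morphology was then visualized by light microscopy. Gain or loss of signal was fitted bidirectionally relative to DMSO.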

[6] = read-out: Pselectin, SELP (gene 6403); assay: BSK_4H_Pselectin: BioMAP Diversity Plus: 4H Assay for Pselectin Biomarker Activity (AID 2283026); settings: primary human endothelial cells (HUVEC); actives raise or lower the signal
Outline: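 ELISA read-out of P-selectin on human umbilical vein endothelium after 24 h of dosing. Values derive from bidirectional fitting relative to DMSO. Parallel SRB protein staining flagged overt cytotoxicity.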

[7] = BSK_4H_SRB: Viability Assessment in the BioMAP Diversity Plus: 4H Assay (AID 2283027); settings: primary human endothelial cells (HUVEC);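 further: cells exposed to compound for 24 h before staining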;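 on AC50: curves fitted both ways versus DMSO so AC50 may be loss or gain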
Outline: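 Human umbilical vein endothelial cells were dosed with chemical and, after 24 h, fixed with 10% TCA, stained with 0.1% sulforhodamine B, and read at 560 nm to give total protein as a cytotoxicity measure. Bidirectional fitting relative to DMSO control.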

[8] = BSK_BE3C_SRB: Viability Assessment in the BioMAP Diversity Plus: BE3C Assay (AID 2283028); settings: primary human bronchial epithelial cells
Outline: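 Human primary bronchial epithelial cells were exposed to test chemicals for 24 h. Total protein in parallel cultures was then measured by staining with 0.1% sulforhodamine B after 10% TCA fixation, with absorbance read at 560 nm. Activity was fitted bidirectionally against DMSO.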

[9] = read-out: Thrombomodulin, THBD (gene 7056); assay: BSK_3C_Thrombomodulin: BioMAP Diversity Plus: 3C Assay for Thrombomodulin Biomarker Activity (AID 2283029); settings: primary human endothelial cells (HUVEC); actives raise or lower the signal
Outline: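 Read-out is ELISA of thrombomodulin on human umbilical vein endothelium 24 h after chemical dosing. Gain or loss of signal is scored relative to DMSO. Overt cytotoxicity is checked in parallel cultures by sulforhodamine B staining.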

[10] = read-out: Urokinase-type plasminogen activator receptor (uPAR), PLAUR (gene 5329); assay: BSK_4H_uPAR: BioMAP Diversity Plus: 4H Assay for Urokinase-type plasminogen activator receptor (uPAR) Biomarker Activity (AID 2283030); settings: primary human endothelial cells (HUVEC); actives raise or lower the signal
Outline: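 Primary human umbilical vein endothelial cells were exposed to chemical for 24 h before cell-surface uPAR was quantified by ELISA. Activity was fitted bidirectionally against the DMSO negative control baseline.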

[11] = read-out: Vascular endothelial growth factor receptor 2 (Homo sapiens) (UniProt P35968); assay: BSK_4H_VEGFRII: BioMAP Diversity Plus: 4H Assay for Vascular endothelial growth factor receptor 2 (VEGFR2) Biomarker Activity (AID 2283031); settings: primary human endothelial cells (HUVEC); actives raise or lower the signal;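 on AC50: cell-surface VEGFR2 protein level quantified by ELISA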
Outline: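 Primary human umbilical vein endothelial cells in the BioMAP 4H system were dosed with test chemical, and 24 h later VEGFRII was measured by ELISA. Activity was fitted bidirectionally against DMSO as negative control and baseline.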

[12] = read-out: Human Leukocyte Antigen - DR isotype (HLADR), HLA-DRA (gene 3122); assay: BSK_BE3C_HLADR: BioMAP Diversity Plus: BE3C Assay for Human Leukocyte Antigen - DR isotype (HLADR) Biomarker Activity (AID 2283032); settings: primary human bronchial epithelial cells; actives raise or lower the signal
Outline: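 ELISA read-out of HLA-DR on human lung bronchial epithelial primary cells, measured 24 h post-dosing. Both increases and decreases were scored relative to DMSO vehicle.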

[13] = read-out: Vascular cell adhesion molecule 1 (VCAM1), VCAM1 (gene 7412); assay: BSK_4H_VCAM1: BioMAP Diversity Plus: 4H Assay for Vascular cell adhesion molecule 1 (VCAM1) Biomarker Activity (AID 2283033); settings: primary human endothelial cells (HUVEC); actives raise or lower the signal
Outline: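 ELISA read-out of VCAM-1 on human umbilical vein endothelium 24 hours after chemical dosing; gain or loss of signal was fitted relative to DMSO, with sulforhodamine B staining of parallel cultures flagging overt cytotoxicity.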

[14] = read-out: Interferon-gamma inducible Protein 10 (IP10), CXCL10 (gene 3627); assay: BSK_BE3C_IP10: BioMAP Diversity Plus: BE3C Assay for Interferon-gamma inducible Protein 10 (IP10) Biomarker Activity (AID 2283034); settings: primary human bronchial epithelial cells; actives raise or lower the signal
Outline: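 Chemical is dosed onto human lung bronchial epithelial primary cells, cultures are incubated 24 h, and IP-10 is then quantified by ELISA. Gain or loss of signal is fitted in both directions relative to DMSO.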

[15] = read-out: Monokine induced gamma interferon (MIG), CXCL9 (gene 4283); assay: BSK_BE3C_MIG: BioMAP Diversity Plus: BE3C Assay for Monokine induced gamma interferon (MIG) Biomarker Activity (AID 2283035); settings: primary human bronchial epithelial cells; actives raise or lower the signal
Outline: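 ELISA read-out of MIG in human lung bronchial epithelial primary cultures, 24 h post-dosing. Bidirectional curve fit vs DMSO baseline.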

[16] = read-out: Transforming growth factor beta 1 (TGFb1), TGFB1 (gene 7040); assay: BSK_BE3C_TGFb1: BioMAP Diversity Plus: BE3C Assay for Transforming growth factor beta 1 (TGFb1) Biomarker Activity (AID 2283036); settings: primary human bronchial epithelial cells; actives raise or lower the signal
Outline: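 Primary human lung bronchial epithelial cells; compound exposure 24 h; TGF-b1 by ELISA; bidirectional fit, DMSO baseline. Parallel SRB total-protein staining for cytotoxicity.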

[17] = read-out: Plasminogen activator inhibitor-1 (PAI1), SERPINE1 (gene 5054); assay: BSK_BE3C_PAI1: BioMAP Diversity Plus: BE3C Assay for Plasminogen activator inhibitor-1 (PAI1) Biomarker Activity (AID 2283037); settings: primary human bronchial epithelial cells; actives raise or lower the signal
Outline: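 Primary human lung bronchial epithelial cells; chemical dosing; 24 h; PAI-1 measured by ELISA; bidirectional fit referenced to DMSO as negative control.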

[18] = read-out: urokinase plasminogen activator (uPA), PLAU (gene 5328); assay: BSK_BE3C_uPA: BioMAP Diversity Plus: BE3C Assay for urokinase plasminogen activator (uPA) Biomarker Activity (AID 2283038); settings: primary human bronchial epithelial cells; actives raise or lower the signal
Outline: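 Human primary bronchial epithelial cells were exposed to chemical for 24 h, then uPA levels were measured by ELISA. Responses were fitted bidirectionally against DMSO as negative control and baseline. Parallel SRB staining of total protein gauged overt cytotoxicity.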

[19] = read-out: Urokinase-type plasminogen activator receptor (uPAR), PLAUR (gene 5329); assay: BSK_BE3C_uPAR: BioMAP Diversity Plus: BE3C Assay for Urokinase-type plasminogen activator receptor (uPAR) Biomarker Activity (AID 2283039); settings: primary human bronchial epithelial cells; actives raise or lower the signal
Outline: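 Human bronchial epithelial primary cells; chemical exposure 24 h; uPAR by ELISA; bidirectional fit vs DMSO control.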

[20] = read-out: Interleukin-8 (IL8), CXCL8 (gene 3576); assay: BSK_3C_IL8: BioMAP Diversity Plus: 3C Assay for Interleukin-8 (IL8) Biomarker Activity (AID 2283020); settings: primary human endothelial cells (HUVEC); actives raise or lower the signal
Outline: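 ELISA read-out of IL-8 from human umbilical vein endothelium, measured 24 h after chemical dosing. Activity is expressed relative to DMSO negative control, with both increases and decreases fitted.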

Measured: AC50

Cc1cc(=O)[nH]c(=S)[nH]1
not listed: [20]
inactive: all other assays above

Cc1ccc(C(C)C)c(O)c1
not listed: [2] | [4] | [14] | [15]
inactive: all other assays above

CCOC(=O)CCC(=O)OCC
not listed: [2] | [8] | [14] | [15]
inactive: all other assays above

Clc1cc(Cl)c(Cl)cc1Cl
not listed: [2] | [20]
inactive: all other assays above

Cc1ccc2ncccc2c1
not listed: [2] | [8] | [14] | [20]
inactive: all other assays above

CCCc1cc(=O)[nH]c(=S)[nH]1
not listed: [2] | [8] | [20]
inactive: all other assays above

Cc1ccc(C)c(C)c1
not listed: [2] | [4] | [14] | [20]
inactive: all other assays above

CCCCC(CC)COC(=O)CC(C(=O)OCC(CC)CCCC)S(=O)(=O)O (stereo unspecified)
inactive: [2] | [9] | [11]
active: [1] 38 µM | [3] 31.2 µM | [4] 10.2 µM | [5] 37.5 µM | [6] 32.2 µM | [7] 38 µM | [10] 39 µM | [12] 7.52 µM | [13] 34.5 µM | [15] 8.91 µM | [16] 6.71 µM | [17] 11.5 µM | [18] 11.1 µM | [19] 11.9 µM

COc1cccc2c1C(=O)c1c(O)c3c(c(O)c1C2=O)C[C@@](O)(C(=O)CO)C[C@@H]3O[C@H]1C[C@H](N)[C@H](O)[C@H](C)O1
inactive: [2]

CC(C)c1ccc(C(=O)N=C(N)N)cc1S(C)(=O)=O
not listed: [2] | [4] | [8] | [14] | [20]
inactive: all other assays above

Cc1ccc(N(C)C)cc1
not listed: [4] | [8] | [14] | [20]
inactive: all other assays above

CCc1c(C(=O)NN2CCCCC2)nn(-c2ccc(Cl)cc2Cl)c1-c1ccc(Br)cc1
inactive: [1] | [2] | [4] | [9] | [16]
active: [3] 9.03 µM | [5] 13.2 µM | [6] 2.66 µM | [7] 6.66 µM | [10] 6.58 µM | [11] 9.41 µM | [12] 11 µM | [13] 9.11 µM | [17] 11 µM | [18] 33.3 µM | [19] 14.4 µM

CC1=C(/C=C/C(C)=C/C=C/C(C)=C/CO)C(C)(C)CCC1
active: [12] 18 µM | [13] 31.1 µM
not listed: [4] | [20]
inactive: all other assays above

CCOc1ccc2c(c1)C(C)=CC(C)(C)N2
active: [2] 150 µM
not listed: [4] | [20]
inactive: all other assays above

CN1CCN(Cc2cc(-c3ccc4[nH]c(=O)oc4c3)co2)[C@@H](c2ccc(F)cc2)C1
active: [3] 28.2 µM | [6] 17.6 µM | [10] 11.3 µM
not listed: [5] | [8] | [14] | [20]
inactive: all other assays above

CC(=O)OC/C=C(\C)CCC=C(C)C
not listed: [2] | [8] | [14] | [20]
inactive: all other assays above
